These results are taken from PubChem BioAssay (NCATS).

Inconclusive results are not listed. Entries that show only a call come without a potency. Activity calls are given as the source filed them. The call rests on the fitted dose curve; in most records, active means well fitted cell-killing curve with a large enough effect; inconclusive means small, poorly fitted or top-dose-only effect, or effect the other way; inactive means no such curve, though single readings can be large or run the other way.
Potency means the concentration at half of the fitted maximal effect.

The assay in a line: qHTS assay to identify small molecule inhibitors of chordoma cells - UCH-1 (AID 1259355). Further: nearly all actives have a fitted effect of over 55% in size. The following applies: UCH-1 chordoma viability, CellTiter-Glo, 48 h, combination, with auranofin plus four topoisomerase inhibitors; series mostly up to 46.1 µM. The gist of the method: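 Cells (800/well) were seeded and left overnight at 37 C, 5% CO2, then treated with drugs at 15 concentrations plus a combination mix of auranofin, camptothecin, doxorubicin, rubitecan and topotecan. Viability after 48hr was read by CellTiter-Glo luminescence.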
(In qHTS, concentration-response curves come from the screen itself.)
For `C=C1[C@@H]2CC[C@@H](C2)C1(C)C`, the Potency entry was “inactive”.
In the case of `CC(=O)Nc1ccc(OC(C)=O)cc1`, the Potency result was “inactive”.
`NCCO/C=C/[C@H](N)C(=O)O`: the Potency result was “inactive”.
With `C#C[C@]1(O)CC[C@@H]2[C@H]3CCC4=CC(=O)CC[C@H]4[C@H]3C(=C)C[C@@]21CC` the entry was “inactive”.
To `CO/N=C(\C(=O)N[C@@H]1C(=O)N2C(C(=O)O)=CCS[C@H]12)c1csc(N)n1` belongs “inactive”; to `CC(C)=CCC/C(C)=C/C=C/C(C)=C/C=C/C(C)=C/C=C/C=C(C)/C=C/C=C(C)/C=C/C=C(\C)CCC=C(C)C`, “inactive”; to `CCCc1ccc(C(=O)O)cc1`, “inactive”.
With `CC1=CC(=C(c2ccc(N)cc2)c2ccc(N)cc2)C=CC1=N` the figure was 15.8 µM (active); with `CNC(=O)[C@H](Cc1c[nH]c2ccccc12)NC(=O)[C@@H](CC(=O)NO)CC(C)C`, “inactive”.
As for `NS(=O)(=O)c1cc2c(cc1Cl)NC(Cc1ccccc1)NS2(=O)=O` (stereo not drawn), the Potency entry is “inactive”.
To `CO/N=C(\C(=O)N[C@@H]1C(=O)N2C(C(=O)[O-])=C(C[n+]3cccc4c3CCC4)CS[C@H]12)c1csc(N)n1` belongs “inactive”; to `CNC(=O)C[C@@H](N)C(=O)N[C@@H](C(=O)N[C@@H]1C(=O)N2[C@@H]1SC(C)(C)[C@@H]2C(=O)O)c1ccc(O)cc1`, “inactive”.
With `CC(C)(C)C(=O)OCC(=O)[C@H]1CC[C@H]2[C@@H]3CCC4=CC(=O)CC[C@]4(C)[C@H]3CC[C@]12C` the entry was “inactive”; with `Cc1cc(O)c2c(c1)O[C@@]1(C)CC[C@H]3C(C)(C)CCCC34CO[C@@H]2[C@H]41` (stereo partly drawn), “inactive”.
To `O=C(OCc1ccccc1)c1ccc(O)cc1` belongs “inactive”.
For `CC(C)c1ncc([N+](=O)[O-])n1C`, the Potency result is “inactive”.
For the compound `CCOC(=S)SSC(=S)OCC`, the Potency result is “inactive”.
For the compound `O=C(O)CCC(=O)c1ccc(-c2ccccc2)cc1`, the Potency result is “inactive”.
Take `CC(C)[C@H](N)C(=O)OCC(CO)OCn1cnc2c(=O)[nH]c(N)nc21` (stereo partly drawn): the Potency entry was “inactive”.
With `CCCCC` the entry was “inactive”; with `CC(C)OC(=O)Nc1ccc2nc(-c3cscn3)[nH]c2c1`, “inactive”.
Consider `S=C=Nc1ccc(N=C=S)cc1`, for which the Potency entry was “inactive”.
With `O=C(NNCS(=O)(=O)O)c1ccncc1` the entry was “inactive”; with `C=CCN1CCCC1CNC(=O)c1cc(S(N)(=O)=O)cc(OC)c1OC` (stereo not drawn), “inactive”.
Regarding `CO[C@H]1C=CO[C@@]2(C)Oc3c(C)c(O)c4c(O)c(cc(O)c4c3C2=O)NC(=O)/C(C)=C\C=C/[C@H](C)[C@H](O)[C@@H](C)[C@@H](O)[C@@H](C)[C@H](OC(C)=O)[C@@H]1C`, the Potency entry is “inactive”.
To `CC1(O)CCC(C(C)(C)O)CC1` (stereo not drawn) belongs “inactive”.
To `Nc1ccc(N=Nc2ccccc2)c(N)n1` belongs “inactive”; to `ClC(Cl)Cl`, “inactive”.
To `Oc1ccc(/C=C/c2cc(O)cc(O)c2)cc1` belongs “inactive”; to `OCl`, “inactive”.
On to `CC(=O)N[C@@H]1C(O[C@H]2O[C@H](C(=O)O)C(O)[C@H](O)[C@H]2O)[C@H](O)[C@@H](CO)O[C@H]1O[C@@H]1C(C(=O)O)O[C@@H](O[C@H]2[C@H](O)[C@@H](CO)OC(O)[C@@H]2NC(C)=O)[C@H](O)[C@H]1O` (stereo partly drawn), for which the Potency entry is “inactive”.
With `O=P(O)(O)OC[C@H]1O[C@](O)(COP(=O)(O)O)[C@@H](O)[C@@H]1O` the entry was “inactive”; with `Oc1ccc(Cl)c2c1CCC2`, “inactive”.
As to `Cc1c(O)c(=O)ccn1C`, the Potency result was “inactive”.
With `CCCCCCCCCCCCCCCC(=O)OC[C@H](COP(=O)([O-])OCC[N+](C)(C)C)OC(=O)CCCCCCCCCCCCCCC`, the Potency result was “inactive”.
As to `CC(=O)Oc1cccc2c1C(=O)c1c(OC(C)=O)cc(C(=O)O)cc1C2=O`, the Potency result is “inactive”.
To `NC(=O)[C@@H]1CCCN1C(=O)[C@H](Cc1cnc[nH]1)NC(=O)[C@@H]1CCC(=O)N1` belongs “inactive”; to `CN1c2c(nc(N)[nH]c2=O)NCC1CNc1ccc(C(=O)NC(CCC(=O)O)C(=O)O)cc1` (stereo not drawn), “inactive”.
